Reference: PubChem BioAssay AID1025 (Sanford-Burnham Center for Chemical Genomics, 2008)
In all, about 96,000 compounds went through this assay and fewer than 10 were called active.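 How the source made its calls: active means activation factor of at least 2 at 5 µM in the primary screen; inactive means the rest.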 These entries were drawn from the full list.

Molecular target: Cytochrome P450 2C19 (Homo sapiens) (UniProt P33261)
Assay: enhancers of cytochrome P450 2C19 turnover – biochemical, luminescence, primary screen (AID 1025);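 further: 0 = wells with 2.5 mM tranylcypromine and 1 = vehicle-only wells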
Details: recombinant CYP2C19, luciferin-H EGE luminescence; at 5 µM; stronger effect = higher value; 0 = fully inhibited enzyme, 1 = untreated enzyme

Chain of Cytochrome P450 2C19 (Homo sapiens) (P33261 whole entry, looked up): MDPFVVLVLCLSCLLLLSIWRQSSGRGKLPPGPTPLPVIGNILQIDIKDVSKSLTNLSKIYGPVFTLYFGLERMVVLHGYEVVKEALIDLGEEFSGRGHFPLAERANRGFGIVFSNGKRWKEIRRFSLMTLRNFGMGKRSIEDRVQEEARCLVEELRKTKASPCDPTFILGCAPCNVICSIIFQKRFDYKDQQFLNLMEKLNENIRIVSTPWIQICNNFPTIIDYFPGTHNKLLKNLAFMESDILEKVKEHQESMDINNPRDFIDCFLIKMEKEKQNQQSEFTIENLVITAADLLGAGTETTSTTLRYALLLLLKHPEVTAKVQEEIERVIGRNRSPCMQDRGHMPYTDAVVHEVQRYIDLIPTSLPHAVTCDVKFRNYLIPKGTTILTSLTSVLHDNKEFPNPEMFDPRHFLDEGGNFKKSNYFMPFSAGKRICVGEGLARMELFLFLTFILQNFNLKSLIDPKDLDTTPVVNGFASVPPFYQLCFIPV

Activation factor, inactive:
CCc1ccc(CNC(=O)C2CCCN(c3nc4ccccc4o3)C2)cc1 (stereo not drawn) 0.3, CCn1cc(C(=O)N/N=C(/C)c2ccc(F)cc2)c(=O)c2cc(F)c(N3CCCC3)cc21 0.6, O=C(Nc1cccc(-c2nc3ncccc3o2)c1)c1ccco1 0.9, COc1ccccc1NC(=O)[C@H](COCc1ccccc1)NC(=O)OC(C)(C)C 0.5, CN=C1SC(CC(=O)Nc2ccc(C(=O)O)cc2)C(=O)N1C (stereo not drawn) 1, O=C(c1ccco1)N1CCN(C(=O)C2CCCN(S(=O)(=O)c3cccc4nsnc34)C2)CC1 (stereo not drawn) 1, COc1ccc(NC(=O)Cn2c(-c3ccc(OC)cc3)cn(-c3ccc(C)cc3)c2=O)cc1 1, O=C(N/N=C/c1ccc(O)cc1)/C(=C/c1ccc([N+](=O)[O-])cc1)NC(=O)c1ccccc1 0.9, CSc1ccc(C#N)cc1NC(=O)c1cccc(Cl)c1 0.8, Cc1ccc(S(=O)(=O)N(CC(=O)NCCSC2CCCCC2)c2ccccc2F)cc1 1, CC(c1ccco1)N(C(=O)COc1ccccc1[N+](=O)[O-])c1ccccn1 (stereo not drawn) 0.6, C=CCn1c(SCC(=O)NCc2ccccc2)nnc1-c1cc(Br)ccc1O 0.1, O=C(Nc1nccs1)c1cc(S(=O)(=O)N2CCOCC2)c(Cl)cc1Cl 0.9, CC(C)CCOc1ccc(C(=O)C[N+]2(C)CCOCC2)cc1 0.9, O=C(N/N=C/C=C/c1ccccc1)C1CC1(c1ccccc1)c1ccccc1 (stereo not drawn) 1.2, COCCNC(=O)COc1ccccc1C 1, COc1ccccc1NC(=O)COc1ccc(C(=O)OCC(=O)N(C(C)C)C(C)C)cc1OC 0.4, CCCN1Cc2cccc(C(=O)Nc3ccc(S(=O)(=O)N4CCCCCC4)cc3)c2C1=O 0.8, Cc1cccc(C)c1-n1c(C)cc(/C=C2\C(=O)NN(c3ccccc3)C2=O)c1C 0.6, Cc1ccc(SCCC(=O)OCC(=O)Nc2ncc(Cl)cc2Cl)cc1 0.8, COc1ccc(NCc2nnc(SCc3ccccc3)n2-c2ccc(OC)cc2)cc1 0.1, COc1ccc(-c2cc3nc(C)c(CCC(=O)NC(C)CCc4ccco4)c(C)n3n2)c(OC)c1 (stereo not drawn) 0.7, O=C(COc1cc(Cl)c(Cl)cc1Cl)NC(=O)NC1CCCC1 1.1, CCCCCN1CC(O)=C(c2nc(-c3ccc(Cl)cc3)cs2)C1=N 0.9, Cc1ccc(-n2c(SCC(=O)NCc3ccc4c(c3)OCO4)nnc2-c2cccnc2)c(C)c1 0.7, CCCCNC(=O)CSc1nc2ccc(NC(=O)CSc3nnc(COc4ccccc4C)n3C)cc2s1 0.8, CSc1nc2ccccc2cc1/C=C(\C#N)c1ccc(Cl)cc1Cl 0.9, Cc1nnc(SCC(=O)Nc2ncc3c(n2)CC(C)(C)CC3=O)s1 1, O=C(Nc1ccc2c(c1)OCCO2)C(c1ccc(F)cc1)N1CCCCC1 (stereo not drawn) 0.4, COc1cc(C2C(C(=O)OCCC#N)=C(C)NC3=C2S(=O)(=O)c2ccccc23)cc(OC)c1OC (stereo not drawn) 0.8, CCCCN1C(=O)CC(N2CCOCC2)C1=O (stereo not drawn) 1, O=c1c2ccccc2nc2n1C1(CCCCC1)Cc1ccccc1-2 0.3, Cc1ccc(OCc2nnc(NC(=O)OCC(C)C)s2)cc1 0.9, Cc1csc(=NC(=O)c2ccccc2)n1CCO 0.5, CSC1=N/C(=C\c2ccc3c(c2)OCO3)C(=O)S1 1, CC(C)(C)c1cc2cccnc2n1Cc1cccc(F)c1 0.9, CCNC(=S)Nc1cccc(Cl)c1C 0.5, CN1CCN(c2ccc([N+](=O)[O-])c(Sc3nc4ccccc4[nH]3)c2)CC1 0.7, CC/C(C)=N/Nc1nc2sc3c(c2c(=O)[nH]1)CC(C)(C)OC3 0.6, CCC(=O)Nc1ccc(C(=O)Nc2cccc(OC)c2)cc1 1, C=CCn1c(SCC(=O)c2c(N)n(C)c(=O)n(C)c2=O)nc2sc(CC)cc2c1=O 1, COc1ccc(-c2nc3ccccc3n2CCC(C)C)cc1OC 0.4, CC(C)Oc1ccc(C(=O)NC(C)(C)CO)cc1 1, COc1ccc(C(=O)Nc2ncc3c(n2)-c2ccccc2CC3)cc1 0.9, O=C(Nc1cccc2ccccc12)c1onc2c1CCCC2 0.9, FC(F)(F)c1ccc2nnc(-c3c(Cl)cccc3Cl)n2c1 0.7, Cc1cc(C(=O)OCC(=O)Nc2ccc(F)c(F)c2)c(C)o1 0.1, Cc1nnc(SCC(=O)NC(=O)NC2CCCC2)n1N 1, Cc1ccc(-c2csc(N(Cc3ccco3)C(=O)c3cccs3)n2)cc1 0.3, O=C(c1ccccc1Oc1ccccc1)N1CCN(c2ccc(F)cc2)CC1 0.1, O=C1N=C(N2CCCC2)S/C1=C\c1cccc(Br)c1 0.4, Cc1noc(C)c1COC(=O)c1cc2ccccc2cc1O 0.1, Cc1nnc(OCC(=O)NCCC2=CCCCC2)c2ccccc12 0.4, CCOCCCNC(=O)C(NC(=O)CNC(=O)c1ccccc1)c1ccc(C)cc1 (stereo not drawn) 1.1, Nn1c(SCC(=O)NC2CCCC2)nnc1-c1ccccc1F 0.8, CCN(CC)Cc1csc2ccc(Br)cc12 0.9, CN(C)c1ccc(CNC2C3CC4CC(C3)CC2C4)cc1 (stereo not drawn) 0.2, FC(F)(F)c1cccc(-c2cc3ccccc3nc2N2CCCC2)c1 0.8, COc1ccc2[nH]c(=O)c(CNc3ccc(C)c(C)c3)cc2c1 0.8, Cn1nc(C(F)(F)F)c(C(=O)Nc2cccc(C(F)(F)F)c2)c1SCc1ccc(Cl)cc1 0.1, Cc1ccc(/C=N\n2c(-c3ccccc3)n[nH]c2=S)s1 1, CCCCCCOc1ccc(OC(=O)c2cccnc2)cc1 0.8, O=S(=O)(c1cnccc1N1CCN(/N=C/c2ccc(Br)cc2)CC1)N1CCCCC1 1.1
